Common to all, as to test: NCI-60 one-dose screen, 48 h (100 = growth as untreated, 0 = no growth, -100 = all killed)
Conditions in all cases: 10 µM unless noted

Test [1] concerns HCT-15 colon.
Test [2] relates to HT29 colon.
Test [3] deals with SNB-75 CNS.
The subject of test [4] is SNB-19 CNS.
Test [5] has as its system U251 CNS.
Test [6] concerns PC-3 prostate.
Test [7] deals with SK-MEL-5 melanoma.
Test [8] has as its system UACC-62 melanoma.
In test [9] the test system is LOX IMVI melanoma.
The test system of test [10] is SK-MEL-28 melanoma.

About 83,000 compounds went through this panel and 20% of them were active in at least one assay; those are over-represented in the sample as a whole.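 In brief: 96-well plates, 48 h treatment, single concentration, percent growth endpoint.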 A number with no mark means an inactive call. Activity calls are given as the source filed them. Rule for the calls: active = growth percent below 10; inactive = the rest.

For `COc1ccc2c(c1)c(-c1ccc(-c3cn(C)c4ccc(OC)cc34)o1)cn2C`, the growth in test [1] was 56.2%; in [2], 72.7%; in [3], 71.4%; in test [4], 33.3%; in test [5], 15%; in [6], 3% (active). Also, the growth in test [7] is -2.83% (active); in [8] it was 12.4%; in test [9], 53.2%; in test [10], 83.6%.
For `CCS(=O)(=O)c1ncnc2nc[nH]c12`, the growth in test [1] was 101%; in test [2] it was 93.2%; in [3], 90.9%; in [4], 97.9%; in test [5], 95.6%; in test [6], 76.4%. For the same compound, the growth in [7] was 98.7%; in [8], 94.1%; in [9], 101%; in test [10], 107%.
Turning to `COc1ccc(N)c(N)c1`, the growth in [1] is 101%; in [2] it was 104%; in test [3], 85.7%; in test [4], 96.7%; in [5] it was 107%; in test [6], 99.4%. Moreover, the growth was 105% in test [7], 93.6% in test [8], 99.3% in test [9] and 111% in test [10].
Regarding `CCOC(=O)c1sc2ncc(-c3ccc(C)cc3)n2c1C`, the growth in test [1] is 90.1%; in test [2] it was 93.1%; in test [3] it was 74.7%; in test [4], 94.5%; in test [5], 96.2%; in [6], 81%. Further, the growth is 95.1% in [7], 72.6% in [8], 85.2% in [9] and 102% in test [10].
Consider `Cc1ccc(/C=C2\Oc3ccc(O)c(O)c3C2=O)cc1`, for which the growth in [1] is 9.23% (active); in test [2] it was 87.8%; in test [3], 32.5%; in test [4], 37.9%; in [5], 20.2%; in test [6] it was 43.3%. In addition, the growth in test [7] is 47.3%; in [8], 45.3%; in test [9], 16.9%; in [10], 53.6%.
As to `Oc1c(I)cc(I)cc1CNCCCN(Cc1ccccn1)Cc1ccccn1`, the growth in test [1] is -37.7% (active); in test [2] it was -12.9% (active); in [3], -89% (active); in test [4], 2.67% (active); in test [5], -12.9% (active); in test [6], -55.5% (active). For the same compound, the growth in test [7] was -96.9% (active); in [8] it was -55.5% (active); in [9] it was -91.7% (active); in test [10], -33.8% (active).
As to `CCCC1CCC(O)(C(C)(O)C(=O)NC2C(=O)N3NCCCC3C(=O)N(O)C(C)C(=O)N3NCCCC3C(=O)N3NCC(O)CC3C(=O)NC(C)C(=O)OC2C(C)C)OC1CC` (stereo not given), the growth in test [1] was -64.1% (active); in [2], -55.6% (active); in test [3], -83% (active); in test [4], -81.5% (active); in test [5], -74.2% (active); in test [6] it was -86% (active). Further, the growth in test [7] was -97.3% (active); in test [8], -71.8% (active); in [9], -72.9% (active); in test [10], -99.3% (active).
Consider `O=C(O)c1cn(C2CC2)c2cc(N3CCN(C(=O)Nc4nc(-c5ccc(Cl)cc5)cs4)CC3)c(F)cc2c1=O`, for which the growth was 7.05% (active) in test [1]; 5.06% (active) in test [2]; 9.36% (active) in test [3]; 23.9% in test [4]; 10.8% in test [5]; -2.99% (active) in [6]. In addition, the growth is -60.3% (active) in [7], -4.17% (active) in test [8], -66.8% (active) in [9] and 39.4% in test [10].
Regarding `COc1ccc(-c2nn(C(=O)c3cc(OC)c(OC)c(OC)c3)c3cc(N)ccc23)cc1`, the growth in test [1] was 4.67% (active); in [2], 0.136% (active); in test [3], 39.6%; in test [4], 34%; in [5], 12.3%; in test [6] it was 25.8%. Besides, the growth is -15.8% (active) in test [7], 42.5% in test [8], 26.3% in [9] and 45.1% in [10].
With `OC(COc1ccccc1)CN1CCN(c2ccc(Cl)cc2)CC1` (stereo not given), the growth in test [1] was 115%; in test [2] it was 101%; in test [3], 95.2%; in test [4], 95.4%; in test [5], 102%; in test [6] it was 82%. Besides, the growth is 96.2% in test [7], 90.3% in test [8], 101% in [9] and 96.9% in [10].
For the compound `Cc1nc(S(=O)(=O)c2ccccc2)c(S(=O)(=O)Cc2ccc([N+](=O)[O-])cc2)o1`, the growth was 82.5% in test [1]; 91.2% in test [2]; 72.9% in [3]; 92.5% in [4]; 98.8% in test [5]; 87.9% in test [6]. Moreover, the growth in [7] is 95.9%; in [8] it was 79.8%; in [9], 89.6%; in test [10] it was 103%.
For `COc1ccc(-c2conc2-c2ccccc2)cc1`, the growth in [1] was 17.9%; in test [2], 53.1%; in test [3], -12.4% (active); in test [4] it was 30.1%; in [5] it was 20.9%; in [6], 20%. In addition, the growth in test [7] was 22.4%; in test [8], 17.8%; in [9] it was 38.8%; in test [10] it was 55.3%.
Regarding `CC1=C([Se]CC(OC(=O)[C@@H](CSSC(C)(C)C)NC(=O)OC(C)(C)C)C(=O)NC(C)(C)C)C(=O)c2ccccc2C1=O` (stereo not given in full), the growth in test [1] is -28.6% (active); in test [2] it was -6.98% (active); in [3] it was -95.8% (active); in [4] it was -90.8% (active); in test [5] it was -86.5% (active); in test [6] it was -71.6% (active). Further, the growth was -97.6% (active) in test [7], -88.1% (active) in [8], -61.9% (active) in test [9] and -96.3% (active) in test [10].
In the case of `COc1ccc(C(=O)COC(=O)[C@H](C[Se][Se]C[C@H](NC(=O)c2ccc(Br)cc2F)C(=O)OCC(=O)c2ccc(OC)cc2)NC(=O)c2ccc(Br)cc2F)cc1`, the growth in test [1] was -30.7% (active); in [2], 10.7%; in test [3], -95.6% (active); in test [4] it was -38.1% (active); in test [5] it was -85.3% (active); in [6], -63.8% (active). Besides, the growth in test [7] is -8.07% (active); in test [8], -89.5% (active); in test [9], -50.8% (active); in test [10], -74.5% (active).
With `C#C[C@]1(O)CC[C@H]2[C@@H]3CC=C4c5sc(Nc6ccccc6)nc5CC[C@]4(C)[C@H]3CC[C@@]21C`, the growth in [1] was -28.1% (active); in [2] it was 6.31% (active); in test [3] it was -22.2% (active); in test [4], 49.4%; in test [5], 13.8%; in test [6], 10.4%. The growth in [7] is 14.2%; in [8], 19.6%; in test [9], -6.23% (active); in test [10], -19.9% (active).
In the case of `CCCCC[C@H](O)C/C=C1/C(=O)C=C[C@@H]1C/C=C\CCCC(=O)O`, the growth in [1] is 69.5%; in test [2], 59.8%; in [3], 79.1%; in test [4] it was 83.4%; in test [5], 43.8%; in test [6] it was 78.4%. Moreover, the growth is 82.8% in [7], 60.9% in test [8], 6.2% (active) in [9] and 66.4% in test [10].
Consider `CCCCCCCCCCCCCCCCCCOc1ccccc1CC(=O)OCC[N+](CC)(CC)CC`, for which the growth in test [1] is 80.9%; in test [2] it was 13.1%; in test [3], 22.5%; in test [4] it was 11.4%; in test [5], 14.4%; in test [6], 18.3%. Besides, the growth in test [7] was -3.62% (active); in test [8] it was 21.4%; in test [9], -57.6% (active); in [10], 31.5%.
Turning to `N#Cc1c(Nc2cccc(Cl)c2)sc(C(=O)c2cc3cc(Cl)ccc3o2)c1N`, the growth is 72.6% in test [1]; 80.5% in test [2]; 101% in test [3]; 97.5% in [4]; 62.6% in test [5]; 62.8% in test [6]. Moreover, the growth in test [7] is 73.4%; in test [8] it was 78.6%; in test [9], 85.9%; in test [10], 94.3%.
Consider `CCOC(=O)CC1C(COC(=O)NC)OC(n2cnc3c(NC(=O)Nc4ccccc4)ncnc32)C1O[Si](C)(C)C(C)(C)C` (stereo not given), for which the growth in test [1] is 52.2%; in test [2], 8.8% (active); in test [3], 45.4%; in test [4], 99.1%; in test [5] it was 52%; in [6], 32.4%. The growth in test [7] was 23.5%; in test [8] it was 65.1%; in test [9] it was 48.6%; in test [10], 71.9%.
Regarding `C=C1C(=O)O[C@H]2[C@H]1CC/C(COC(=O)CCSSCCC(=O)OC/C1=C/CC[C@@]3(C)O[C@H]3[C@H]3OC(=O)C(=C)[C@@H]3CC1)=C\CC[C@@]1(C)O[C@@H]21`, the growth is -74.2% (active) in test [1]; -78.7% (active) in [2]; 52.5% in [3]; 39.2% in test [4]; -12% (active) in test [5]; -11.6% (active) in [6]. Besides, the growth in test [7] was 41.7%; in [8] it was 36.7%; in test [9], -75.8% (active); in test [10], -42.8% (active).
As to `COc1ccc(-c2nc3sc(-c4ccc(Cl)cc4)cn3n2)cc1`, the growth is 72% in [1]; 17.3% in test [2]; -1.66% (active) in [3]; -1.95% (active) in [4]; -67.9% (active) in test [5]; 58.1% in [6]. The growth was 72.6% in [7], 68.6% in test [8], 54.2% in test [9] and 100% in test [10].
With `NC1=NC(c2cccc(Br)c2)c2sc3ccc(Cl)cc3c2N1` (stereo not given), the growth in test [1] was 103%; in [2], 104%; in [3] it was 75.6%; in test [4] it was 97.3%; in test [5], 103%; in test [6], 88.7%. Also, the growth in [7] was 96.5%; in test [8], 84.5%; in test [9], 98.8%; in [10], 118%.
In the case of `O=C(O)C(c1ccccc1)N1C(=O)CSC1=S` (stereo not given), the growth in test [1] was 103%; in test [2], 106%; in test [3] it was 72.8%; in [4] it was 102%; in test [5], 96.4%; in test [6] it was 101%. For the same compound, the growth in test [7] was 102%; in [8] it was 97.7%; in test [9], 97.2%; in test [10], 99.5%.
For `O=C(CCN1C(=O)/C(=C/c2ccc(O)cc2)SC1=S)Nc1ccccc1`, the growth in [1] was 90.8%; in test [2], 118%; in test [3], 89.3%; in test [4] it was 91.4%; in [5], 92.7%; in test [6], 90.5%. For the same compound, the growth in test [7] was 101%; in test [8], 81.6%; in test [9], 97.6%; in test [10], 97.3%.
On to `Cc1cccc2c3c(sc12)C(c1ccc(Cl)cc1)C(C#N)=C(N)O3` (stereo not given), for which the growth is 10.3% in test [1]; 6.24% (active) in test [2]; 4.24% (active) in [3]; 27.6% in [4]; 27.2% in test [5]; 16.2% in [6]. The growth in [7] is 27.1%; in test [8], 17.6%; in test [9], 18.4%; in test [10], 58.6%.
Consider `CCOC(=O)c1[nH]c(C)c(C(=O)OCc2ccccc2C#N)c1C`, for which the growth in test [1] was 60.8%; in [2] it was 35.1%; in test [3], 0.16% (active); in test [4], 97.1%; in test [5], 50.9%; in [6], 80.3%. The growth in test [7] was 60.3%; in test [8], 73.6%; in [9], 63.1%; in [10] it was 87.1%.
